LmPK inh = LmPK (Leishmania mexicana) enzyme inhibition | Potency, µM (highest dose often 57.5 µM), for inactives: at the top dose activity change, negative = inhibition, usual class: inhibitors | purified LmPK, Kinase-Glo ATP luminescence, 1 h | Q27686 | actives 0.37% (n = 290,000); also: potency is read from the fitted curve at half-maximal effect; % is scaled to controls: 0 for no effect and ±100 for the full control effect
Target sequence (Q27686 whole entry, looked up): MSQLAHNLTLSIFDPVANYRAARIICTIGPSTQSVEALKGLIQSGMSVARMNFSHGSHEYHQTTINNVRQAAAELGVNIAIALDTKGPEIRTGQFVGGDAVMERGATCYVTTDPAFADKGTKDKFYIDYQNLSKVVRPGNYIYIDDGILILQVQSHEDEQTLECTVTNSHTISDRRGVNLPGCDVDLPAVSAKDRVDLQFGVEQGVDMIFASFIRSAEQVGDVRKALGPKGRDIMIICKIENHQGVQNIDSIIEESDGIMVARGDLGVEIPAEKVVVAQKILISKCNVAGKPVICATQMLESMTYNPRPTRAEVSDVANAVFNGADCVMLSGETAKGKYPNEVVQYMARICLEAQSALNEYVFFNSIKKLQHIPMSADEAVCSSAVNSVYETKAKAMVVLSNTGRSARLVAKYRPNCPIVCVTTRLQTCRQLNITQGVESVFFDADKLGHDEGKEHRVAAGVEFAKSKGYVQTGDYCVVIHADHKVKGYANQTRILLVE
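Pyruvate kinase activity monitored as ATP production (luciferase luminescence). Conditions: 0.1 nM enzyme, 0.5 mM PEP, 0.1 mM ADP, 1 h, RT; normalized against uninhibited and no-enzyme wells.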
RE007 growth inh = less growth of the S. pombe RE007 Vpr strain. actives 0.21% (n = 360,000). S. pombe RE007 Vpr strain, BacTiter-Glo ATP luminescence, 24 h. Potency, µM (series often up to 92.2 µM), without a hit: at the top dose activity change, negative = less growth, actives largely listed as inhibitors; active = well fitted falling curve with a large enough effect; inconclusive = small, poorly fitted or top-dose-only effect; inactive = no such curve, though single readings can be large or run the other way; also: potency is read from the fitted curve at half-maximal effect; % is scaled to controls: 0 for no effect and ±100 for the full control effect; nearly all actives have a fitted effect of over 50% in size
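Fission yeast strain RE007, carrying one chromosomally integrated HIV-1 vpr copy, was seeded at OD 0.01 in PMG+AL medium with 23 nL pinned compound. After 24 h at 30 °C and 99% humidity, viability was read by BacTiter-Glo luminescence.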
Tb PYK inh = T. brucei pyruvate kinase inhibition; Q57TT1; TbPYK enzyme, Kinase-Glo Plus ATP luminescence, 45 min; Potency, µM (top dose mostly 76.8 µM), for inactives: at the top dose activity, negative = inhibition, usual class: inhibitors; actives 0.12% (n = 410,000); AID 624173; also: potency is read from the fitted curve at half-maximal effect; % is scaled to controls: 0 for no effect and ±100 for the full control effect; nearly all actives have a fitted effect of over 50% in size
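Quantitative HTS: titrated library compounds versus trypanosomal pyruvate kinase in TEA buffer (pH 7.2) containing KCl, MgCl2, BSA and Tween-20. Reactions were initiated with ADP, 130 uM final. Kinase-Glo Plus luminescence was read after 45 min at RT.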
NS1 function inh = inhibitors of influenza NS1 protein function; Potency, µM (highest dose often 46.1 µM), for the others: top-dose activity, positive = more growth; actives 0.4% (n = 270,000); AID 2326; calls by dose curve; also: potency is read from the fitted curve at half-maximal effect; actives are rising curves; nearly all actives have a fitted effect of over 50% in size
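Read-out: OD600 growth recovery of NS1-expressing budding yeast. Cells grown overnight at 30C in -URA glucose medium, washed, resuspended and diluted 1:100 in 2% galactose assay medium, pH 6.0. Same strain lacking NS1 served as positive control.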
Flu NS1 inh = influenza NS1 function inhibition validation | influenza NS1 function cell assay, 15-point titration | 1,400 tested, under 10 active | activity change, negative = inhibition, % at 32.9 µM | shares compounds with NS1 function inh; calls by dose curve; also: 0% is about no effect
PR8 titer = influenza virus titer reduction, NS1 project; actives 30% (n = 95); MDCK infected influenza A/PR/8/34, virus titer TCID50; stronger effect = lower value; virus titer (log TCID50), log10 TCID50 at 5 µM; shares compounds with NS1 function inh; call rule not given here
* = called active by the depositor; ? = inconclusive; · = no result given; [ ] = remark or other dose. Sampled rows, rich in hits. Any-hit rate of the full collection: about 0.77%. Unless noted, calls follow the shape of the dose curve; as a rule, active = well fitted curve in the direction sought with a large enough effect; inconclusive = small, poorly fitted or top-dose-only effect, or another doubt; inactive = no such curve, though single readings can be large; an effect the other way counts as inactive or inconclusive.

SMILES | LmPK inh | RE007 growth inh | Tb PYK inh | NS1 function inh | Flu NS1 inh | others
O=C(N/N=C1\CC2CC=CC12)c1ccc(COc2ccccc2)cc1 (stereo unspecified) | 0% | 9% | 0% | 5.6µM* | -16
COc1cccc2c(=O)c(C(=O)NCc3cccs3)c[nH]c12 | 3% | 8% | -1% | 1.4µM* | -4
CC1(C)C(=O)C2(C(=O)NCc3ccccc3)CCC1C2 (stereo unspecified) | 1% | -5% | -1% | 20µM* | 1
COc1ccc(Nc2nnc(SC(C(=O)Nc3cc(C)ccc3C)c3ccccc3)s2)cc1 (stereo unspecified) | -2% | 3% | 2% | · | ·
COc1cccc(C2=NOC(C(=O)Nc3cccc(C(C)=O)c3)C2)c1 (stereo unspecified) | 0% | 3% | 2% | 2.8µM* | 0
CC(C)=C[C@H]1[C@@H](COC(=O)c2ccccc2Cl)C1(C)C | · | · | · | -8% | ·
CCOC(=O)Cc1ccc(-c2ccccc2)cc1 | · | · | -6% | · | ·
COc1ccc(-c2oc3ncn4nc(COc5cccc(C)c5C)nc4c3c2-c2ccc(OC)cc2)cc1 | · | · | 0% | · | ·
Nc1ccccc1SC(CC(=O)c1ccccc1)c1ccccc1 (stereo unspecified) | · | -28% | -15% | · | ·
CCn1c(SCC(=O)N2c3ccccc3Sc3ccccc32)nc2c1c(=O)n(C)c(=O)n2C | 2% | 1% | -8% | -37% | ·
Cc1nn(-c2cc(N3CCOCC3)ccc2N)c(=O)c2ccccc12 | 0% | 4% | 2% | 14µM* | 13
CCOc1ccc(CCNC(=O)C2CCCN(S(=O)(=O)c3c(C)n[nH]c3C)C2)cc1OCC (stereo unspecified) | 2% | -10% | -8% | 2.5µM* | -27
COc1cccc(CC(=O)N2CCc3nc(-c4ccc(OC)cc4C)c4c(c3C2)CO[C@@H](c2ccccc2)C4)c1 | -1%[11.5 µM] | · | · | · | ·
NNC(=O)CNC(c1ccccc1)c1cc(Br)ccc1NC(=O)c1ccc(Br)cc1 (stereo unspecified) | 1% | 5% | -1% | 7.1µM* | 26
O=C(O)COc1ccccc1/C=N/NC(=O)CSc1nnc(SCc2ccc(Cl)cc2)s1 | 17% | 2% | 5% | 12% | ·
Cc1cc(C)nc(N/N=C/c2ccccc2OCc2cccc(Br)c2)n1 | -2% | 11% | 2% | -33% | ·
O=S(=O)(/N=C(/Nc1cccc2ccccc12)c1ccccc1)c1cccs1 | 4% | 19% | -6% | 14µM* | -13
CC(=C/c1ccccc1)/C=N/n1c(-c2ccco2)n[nH]c1=S | -21% | -15%[3.69 µM] | · | -107% | ·
COc1ccccc1C(=O)Nc1c(C(=O)Nc2ccccc2F)oc2ccccc12 | · | · | 2% | · | ·
CCc1ccc2c(c1)C(c1ccncc1)=NNC(c1ccccc1)=N2 | 0% | -13% | 3% | -6% | ·
CS(=O)(=O)N1CCc2cc(-c3csc(NC(=O)Cc4cccs4)n3)ccc21 | -8% | 9% | -1% | 11µM* | 19
CCOC(=O)c1c(C)c(C(=O)Nc2ccc3c(c2)OCO3)c(C)n1C | 0% | -5% | -20% | -2% | ·
COC(=O)N1CCC2(CCN(Cc3nccs3)CC2)CC1 | · | · | 0% | · | ·
COc1ccccc1/C=N/NC(=O)c1nnn(-c2nonc2N)c1-c1ccccc1 | · | -23% | 4% | · | ·
N/N=c1\sc2ccccc2n1-c1ccccc1 | -2% | 11% | 2% | 11µM* | 25 | PR8 titer=8
SMILES | LmPK inh | RE007 growth inh | Tb PYK inh | NS1 function inh | Flu NS1 inh | others
COc1ccc(NC(=O)C(C)n2nc(-c3cc(C)ccc3C)c3c(c2=O)CCCC3)cc1 (stereo unspecified) | · | · | -5% | · | ·
NC(=O)[C@@H]1CC2(CC(c3cccc(NC(=O)CC(c4ccccc4)c4ccccc4)c3)=NO2)CN1C(=O)c1ccc(Cl)cc1 (stereo partly specified) | 6% | 3% | 4% | 4µM* | 0
COc1ccc2c(Sc3ccc(Cl)cc3)c(C(=O)NCCCN3CCCCC3)[nH]c2c1 | · | · | -2% | · | ·
Cc1sc2ncnc(SCC(=O)c3ccc(Cl)s3)c2c1C | -2% | · | · | 7.1µM* | 4
COCCNc1cc(C)nc2cc(-c3ccc(C)cc3)nn12 | 1% | ? | 0% | 2% | ·
Cc1cccc(/C=C/C(=O)c2ccc([N+](=O)[O-])o2)c1 | · | 7% | 0% | · | ·
CCOC(=O)c1cc(S(=O)(=O)N2CCN(c3ccc(C(C)=O)cc3)CC2)[nH]n1 | · | · | 3% | · | ·
Cc1ccc2c(c1)C(c1ccccc1)N(C(=O)C(C)C)CC(=O)N2 (stereo unspecified) | -5% | -15% | -3% | ? | 29
CCOC(=O)N1CCN(S(=O)(=O)c2ccc(C(=O)NNc3nc4cc(C)cc(C)c4s3)cc2)CC1 | 0% | 1% | -6% | ? | ·
Cc1c(NC(=O)OCCNC(=O)COc2ccc(Cl)cc2Cl)sc(=S)n1C | 3% | -20% | -3% | ? | 15
CCN(CC)C(=O)[C@@H]1C=C2c3cccc4[nH]cc(c34)C[C@H]2N(C)C1 | · | · | -7% | · | ·
CCCn1c(C)cc(C(=O)CSc2nc3ccccc3c(=O)n2Cc2ccco2)c1C | 1% | 10% | 3% | 8.9µM* | -15
Cc1nc2c(C(=O)NC(C)c3ccccc3)cnn2c(C)c1Cc1ccccc1 (stereo unspecified) | · | · | -8% | · | ·
O=C(COc1ccc(S(=O)(=O)N2CCCC2)cc1)NCc1cccnc1 | 0% | 3% | 3% | ? | 11
CCOc1ccc(-c2csc(NC(=O)C3CCCO3)n2)cc1 (stereo unspecified) | -4% | 7% | 4% | -16% | ·
Cc1nc(N)nc2ccccc12 | · | · | · | 0% | ·
COc1cccc(NC(=O)N2CCN3CCCCC3C2)c1 (stereo unspecified) | · | · | -8% | · | ·
Cc1oc(-c2ccc(Cl)cc2)nc1Cn1c(=O)cc(-c2ccccc2)c2c(C)nn(C)c21 | · | · | -4% | · | ·
Cn1c(SCC(=O)c2ccccc2)nnc1-c1cccs1 | 1% | 0% | -18% | ? | -25

Screens as filed in PubChem BioAssay.
